Reference: PubChem BioAssay (NCI)
The panel holds about 83,000 compounds, 20% with a hit somewhere; the sample as a whole holds those more often.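 Results are percent growth after 48 hours of single-concentration exposure. 100 means growth as in untreated cells, lower positive values show inhibition; negative values down to -100 show cell death.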 Calls of active or inactive are those of the source. How the source made its calls: active means growth percent below 10; inactive means the rest.

How the values were obtained:
Test in all cases: NCI-60 one-dose screen, 48 h (100 = growth as untreated, 0 = no growth, -100 = all killed)
Conditions in all cases: 10 µM
SK-MEL-2 melanoma = test system: SK-MEL-2 melanoma
EKVX NSCLC = test system: EKVX NSCLC
SN12C renal = test system: SN12C renal
UO-31 renal = test system: UO-31 renal
TK-10 renal = test system: TK-10 renal
ACHN renal = test system: ACHN renal
A498 renal = test system: A498 renal
CCRF-CEM leukemia = test system: CCRF-CEM leukemia
MOLT-4 leukemia = test system: MOLT-4 leukemia

Measured: growth

CCOC(=O)c1cc(C(=O)c2ccc(F)cc2F)n2ccccc12
inactive: SK-MEL-2 melanoma 91.2% | EKVX NSCLC 99.7% | SN12C renal 95.9% | UO-31 renal 72.3% | TK-10 renal 115% | ACHN renal 97.1% | A498 renal 87.9% | CCRF-CEM leukemia 84.7% | MOLT-4 leukemia 87%

O=C1c2ccccc2C(=O)c2c1ccc(C(Br)Br)c2[N+](=O)[O-]
active: ACHN renal -16.1% | CCRF-CEM leukemia -43.4% | MOLT-4 leukemia -45.5%
inactive: SK-MEL-2 melanoma 77.5% | EKVX NSCLC 46.8% | SN12C renal 34.4% | UO-31 renal 50.6% | TK-10 renal 73.2% | A498 renal 26.6%

CN(C)CCOc1ccccc1NC1=C(Cl)C(=O)C(Nc2ccccc2OCCN(C)C)=C(Cl)C1=O
inactive: SK-MEL-2 melanoma 82.9% | EKVX NSCLC 16% | UO-31 renal 38.4% | TK-10 renal 85.4% | A498 renal 107%
active: SN12C renal -69.9% | ACHN renal -84.1% | CCRF-CEM leukemia 4.28% | MOLT-4 leukemia -32.4%

C/C=C/CSC(C)(C)C(=O)NC
inactive: SK-MEL-2 melanoma 109% | EKVX NSCLC 99.8% | SN12C renal 106% | UO-31 renal 93.8% | TK-10 renal 103% | ACHN renal 108% | A498 renal 103% | CCRF-CEM leukemia 98.5% | MOLT-4 leukemia 102%

Cc1ccc(Cl)cc1NC(=O)CCl
inactive: SK-MEL-2 melanoma 86.9% | EKVX NSCLC 119% | SN12C renal 84% | UO-31 renal 91.3% | TK-10 renal 96% | ACHN renal 104% | A498 renal 105% | CCRF-CEM leukemia 28.4% | MOLT-4 leukemia 32%

CC(=O)OC/C=C(/C)C[P+](c1ccccc1)(c1ccccc1)c1ccccc1
inactive: SK-MEL-2 melanoma 83.8% | EKVX NSCLC 82.4% | SN12C renal 51.5% | UO-31 renal 61.1% | TK-10 renal 70.6% | ACHN renal 70% | A498 renal 81.9% | CCRF-CEM leukemia 52.7% | MOLT-4 leukemia 78.2%

CCN(CC)CCOc1ccc2c(c1O)C(=O)c1ccccc1C2=O
inactive: SK-MEL-2 melanoma 88.1% | EKVX NSCLC 100% | SN12C renal 76.2% | UO-31 renal 67.3% | TK-10 renal 78% | ACHN renal 56.9% | A498 renal 88.3% | CCRF-CEM leukemia 77.2% | MOLT-4 leukemia 72.3%

O=S(=O)(O)c1cccc(Nc2ccc3ccccc3c2)c1
inactive: SK-MEL-2 melanoma 93.7% | EKVX NSCLC 105% | SN12C renal 92.5% | UO-31 renal 68.9% | TK-10 renal 115% | ACHN renal 98% | A498 renal 96.7% | CCRF-CEM leukemia 95.6% | MOLT-4 leukemia 95.3%

Cc1ccc(S(=O)(=O)N(C)CCCCCC(=O)O)cc1
inactive: SK-MEL-2 melanoma 99.9% | EKVX NSCLC 95.9% | SN12C renal 106% | UO-31 renal 88.3% | TK-10 renal 89.4% | ACHN renal 102% | A498 renal 110% | CCRF-CEM leukemia 110% | MOLT-4 leukemia 95.1%

O=S(=O)(O)c1ccc(Cl)cc1
inactive: SK-MEL-2 melanoma 95.9% | EKVX NSCLC 105% | SN12C renal 100% | UO-31 renal 88.7% | TK-10 renal 88.2% | ACHN renal 104% | A498 renal 110% | CCRF-CEM leukemia 106% | MOLT-4 leukemia 98.7%

CCOC(=O)c1cc(C(=O)c2cc(OC)c(OC)c(OC)c2)n2c1ccc1c3cccnc3ccc12
inactive: SK-MEL-2 melanoma 40.6% | EKVX NSCLC 93.3% | SN12C renal 78.7% | UO-31 renal 69% | TK-10 renal 85.3% | ACHN renal 76.2% | A498 renal 60.6% | CCRF-CEM leukemia 62.7% | MOLT-4 leukemia 31.4%

Cc1cc(=O)n2nnc3cc(Cl)c(Cl)cc3n12
inactive: SK-MEL-2 melanoma 102% | EKVX NSCLC 92.6% | SN12C renal 107% | UO-31 renal 81.3% | TK-10 renal 102% | ACHN renal 90.2% | A498 renal 138% | CCRF-CEM leukemia 23.1% | MOLT-4 leukemia 59.2%

O=C1c2ccccc2C(=O)c2c1ccc(C(Br)Br)c2Cl
inactive: SK-MEL-2 melanoma 60.7% | EKVX NSCLC 66.6% | UO-31 renal 52.4% | TK-10 renal 83.9% | A498 renal 108%
active: SN12C renal -48.5% | ACHN renal -74.1% | CCRF-CEM leukemia -6.37% | MOLT-4 leukemia -1.06%

CC(=O)Oc1cc(OC(C)=O)c2ccccc2c1OC(C)=O
inactive: SK-MEL-2 melanoma 90.5% | EKVX NSCLC 97.5% | SN12C renal 87.4% | UO-31 renal 62.6% | TK-10 renal 150% | ACHN renal 84.9% | A498 renal 95.2% | CCRF-CEM leukemia 76.7% | MOLT-4 leukemia 69.5%

Cc1ccc(NCCNCC(C)(C)O)c2c(=O)c3ccc(Cl)cc3sc12
active: ACHN renal 3.43% | CCRF-CEM leukemia -14.4% | MOLT-4 leukemia -30.7%
inactive: SK-MEL-2 melanoma 57.4% | EKVX NSCLC 71.8% | SN12C renal 34% | UO-31 renal 41.2% | TK-10 renal 74.2% | A498 renal 59%

CCCCCCCCCCOC(c1ccccc1)c1ccccc1
inactive: SK-MEL-2 melanoma 73.5% | EKVX NSCLC 90.4% | SN12C renal 102% | UO-31 renal 75.6% | TK-10 renal 85.1% | ACHN renal 88.8% | A498 renal 109% | CCRF-CEM leukemia 93.7% | MOLT-4 leukemia 84.5%

Cc1c(Cl)cccc1NC(=O)CN1CCOCC1
inactive: SK-MEL-2 melanoma 93.5% | EKVX NSCLC 102% | SN12C renal 99.9% | UO-31 renal 83.8% | TK-10 renal 84.4% | ACHN renal 109% | A498 renal 101% | CCRF-CEM leukemia 97.2% | MOLT-4 leukemia 82.3%

COc1cc(OC)c2c(=O)c(O)c(-c3ccccc3)oc2c1
inactive: SK-MEL-2 melanoma 87.3% | EKVX NSCLC 83.4% | SN12C renal 73.3% | UO-31 renal 53.8% | TK-10 renal 96.8% | ACHN renal 68% | A498 renal 69.6% | CCRF-CEM leukemia 47.8% | MOLT-4 leukemia 54.3%

CCN(CC)CC(=O)N(CC)c1ccc(C)c(Cl)c1
inactive: SK-MEL-2 melanoma 99.5% | EKVX NSCLC 105% | SN12C renal 101% | UO-31 renal 90.7% | TK-10 renal 93.6% | ACHN renal 117% | A498 renal 86.8% | CCRF-CEM leukemia 93.8% | MOLT-4 leukemia 65.1%

COc1cc(-c2nn(-c3ccc(NC(=O)NCCCNC(=O)c4ccccc4)cc3)cc2-c2ccncc2)ccc1Cl
inactive: SK-MEL-2 melanoma 18% | EKVX NSCLC 51.4% | SN12C renal 54.5% | UO-31 renal 29.6% | TK-10 renal 59.3% | ACHN renal 23.7% | A498 renal 12.7% | CCRF-CEM leukemia 14.5% | MOLT-4 leukemia 23.5%

C=CCn1c(SCC(=O)Nc2ccc(C(=O)/C=C/c3ccc(OC)cc3)cc2)nnc1-c1ccc(OC)c(OC)c1
inactive: SK-MEL-2 melanoma 89.3% | EKVX NSCLC 107% | SN12C renal 73.1% | UO-31 renal 65.8% | TK-10 renal 110% | ACHN renal 94.9% | A498 renal 92.8% | MOLT-4 leukemia 49.7%

Cc1c(Cl)cccc1NC(=O)CCCl
inactive: SK-MEL-2 melanoma 103% | EKVX NSCLC 106% | SN12C renal 95.8% | UO-31 renal 86.6% | TK-10 renal 89.3% | ACHN renal 108% | A498 renal 108% | CCRF-CEM leukemia 84.7% | MOLT-4 leukemia 85.3%

COc1cc(-c2nn(-c3cccc(NC(=O)CCN4CCN(c5ccccc5)CC4)c3)cc2-c2ccncc2)ccc1Cl
active: SK-MEL-2 melanoma -0.713% | A498 renal 5.91%
inactive: EKVX NSCLC 38.1% | SN12C renal 32.4% | UO-31 renal 37.8% | TK-10 renal 23.5% | ACHN renal 18% | CCRF-CEM leukemia 17.8% | MOLT-4 leukemia 15.4%

Cc1nn(-c2ccc(-c3ccc(OC(F)(F)F)cc3)cc2)c2nc(Cc3ccccc3)nc(N)c12
inactive: SK-MEL-2 melanoma 87.6% | EKVX NSCLC 72.3% | SN12C renal 62.8% | UO-31 renal 28.3% | TK-10 renal 68.1% | ACHN renal 16.7% | A498 renal 94.2% | MOLT-4 leukemia 68.6%

O=C(CCCCNC(=O)c1nc(-c2ccccc2)n(-c2ccccc2)n1)NO
inactive: SK-MEL-2 melanoma 67.6% | EKVX NSCLC 80.7% | SN12C renal 77.9% | UO-31 renal 86.4% | TK-10 renal 56% | ACHN renal 102% | MOLT-4 leukemia 58.1%

CCOC(=O)c1cc(C(=O)c2ccc(Cl)cc2)n2ccc(-c3cc[n+](CC(=O)c4ccc(OC)cc4)cc3)cc12
active: CCRF-CEM leukemia -3.14%
inactive: SK-MEL-2 melanoma 97.6% | EKVX NSCLC 96.4% | SN12C renal 102% | UO-31 renal 73.5% | TK-10 renal 124% | ACHN renal 96.4% | A498 renal 73.9% | MOLT-4 leukemia 11.1%

Nc1nccc(OCCO)n1
inactive: SK-MEL-2 melanoma 99.5% | EKVX NSCLC 97.8% | SN12C renal 107% | UO-31 renal 91% | TK-10 renal 90% | ACHN renal 108% | A498 renal 114% | CCRF-CEM leukemia 113% | MOLT-4 leukemia 99.9%

O=C(CCl)Nc1ccc(Cc2ccc(NC(=O)CCl)cc2)cc1
inactive: SN12C renal 31.6% | UO-31 renal 54.5% | TK-10 renal 83.6% | A498 renal 111%
active: SK-MEL-2 melanoma -20.6% | EKVX NSCLC -3.32% | ACHN renal -20.1% | CCRF-CEM leukemia 0.0611% | MOLT-4 leukemia -4.84%

CCOC(=O)c1cc(C(=O)c2cc(OC)cc(OC)c2)n2nc(C)ccc12
inactive: SK-MEL-2 melanoma 15.9% | EKVX NSCLC 75.5% | SN12C renal 58.1% | UO-31 renal 44.9% | TK-10 renal 65% | ACHN renal 60.5% | CCRF-CEM leukemia 13.7% | MOLT-4 leukemia 29.5%
active: A498 renal -1.92%

O=C(NCCCNS(=O)(=O)c1ccc(Cl)cc1)Nc1ccc(-n2cc(-c3ccncc3)c(-c3ccc(Cl)c(O)c3)n2)cc1
inactive: SK-MEL-2 melanoma 43.4% | EKVX NSCLC 61.7% | SN12C renal 46.1% | UO-31 renal 40.9% | TK-10 renal 62.5% | ACHN renal 26.4% | A498 renal 50.1% | CCRF-CEM leukemia 23.5% | MOLT-4 leukemia 15.6%
